Test results taken from PubChem BioAssay.
Active and inactive are the calls of the source.

Tests used:
[1] = small molecules captured by biotinylated probe aFSTL3 – biochemical, small-molecule microarray, fluorescence 635/667, stem cell growth factor project, primary screen (AID 1064); conditions: higher = more signal;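 note: measures binding of the biotinylated anti-FSTL3 antibody to printed compounds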
[2] = binders from COS7 lysate, DM2A8 probe, primary screen, torsin A project, cell lysate, small-molecule microarray, fluorescence 635/667 (AID 1065); conditions: higher = more signal, COS7 lysate expressing mutant human TOR1A
[3] = small molecules captured by biotinylated probe aFGF2 – biochemical, small-molecule microarray, fluorescence 635/667, stem cell growth factor project, primary screen (AID 1067); conditions: higher = more signal;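 note: measures binding of biotinylated aFGF2 protein to printed compounds on slides; z-score merges feature fluorescence and signal-to-noise across triplicate slides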
[4] = small molecules captured by biotinylated probe aFGF10 – biochemical, small-molecule microarray, fluorescence 635/667, stem cell growth factor project, primary screen (AID 1071); conditions: higher = more signal;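 note: score merges 667 nm spot intensity and signal to noise from triplicate slides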
[5] = molecular target: Neurogenic locus notch homolog protein 2 (Homo sapiens) (UniProt Q04721); experiment: small molecules binding Notch2 protein – biochemical, small-molecule microarray, 635 nm fluorescence, stem cell growth factors, primary screen (AID 1073); conditions: higher = more signal
[6] = molecular target: Pro-neuregulin-1, membrane-bound isoform (Homo sapiens) (UniProt Q02297); experiment: small molecules binding neuregulin-1 protein – biochemical, small-molecule microarray, fluorescence 635/667, psychiatric disease protein project, primary screen (AID 1075); conditions: NRG1 binding, 635 nm fluorescence, higher = more signal;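 note: score combines 667 nm spot fluorescence with signal to noise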
[7] = tested on: Neuregulin-1 EGF-like domain; experiment: small molecules binding NRG1 EGF domain – biochemical, small-molecule microarray, 635 nm fluorescence, primary screen (AID 1081); conditions: higher = more signal;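 note: binding of the protein to compounds printed on small-molecule microarray slides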
[8] = FRG1 expression reporter modulators in myotubes – cell-based, C2C12 myotubes, firefly/Renilla luciferase, luminescence, FRG1 inhibition for FSHD, primary screen (AID 1084); conditions: FRG1 promoter luciferase, higher = more signal, called active from +8 up or from −8 down
[9] = small molecules captured by biotinylated probe aFST – biochemical, small-molecule microarray, fluorescence 635/667, stem cell growth factor project, primary screen (AID 1086); conditions: higher = more signal;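 note: score merges 667 nm fluorescence with signal-to-noise of each printed compound spot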
[10] = binders of probe aHhip on microarray, primary screen, stem cell growth factor project, biochemical, small-molecule microarray, fluorescence 635/667 (AID 1087); conditions: higher = more signal;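 note: score merges spot fluorescence at 667nm with spot signal to noise ratio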

Chain of Neurogenic locus notch homolog protein 2 (Homo sapiens) (Q04721 whole entry, looked up, canonical isoform): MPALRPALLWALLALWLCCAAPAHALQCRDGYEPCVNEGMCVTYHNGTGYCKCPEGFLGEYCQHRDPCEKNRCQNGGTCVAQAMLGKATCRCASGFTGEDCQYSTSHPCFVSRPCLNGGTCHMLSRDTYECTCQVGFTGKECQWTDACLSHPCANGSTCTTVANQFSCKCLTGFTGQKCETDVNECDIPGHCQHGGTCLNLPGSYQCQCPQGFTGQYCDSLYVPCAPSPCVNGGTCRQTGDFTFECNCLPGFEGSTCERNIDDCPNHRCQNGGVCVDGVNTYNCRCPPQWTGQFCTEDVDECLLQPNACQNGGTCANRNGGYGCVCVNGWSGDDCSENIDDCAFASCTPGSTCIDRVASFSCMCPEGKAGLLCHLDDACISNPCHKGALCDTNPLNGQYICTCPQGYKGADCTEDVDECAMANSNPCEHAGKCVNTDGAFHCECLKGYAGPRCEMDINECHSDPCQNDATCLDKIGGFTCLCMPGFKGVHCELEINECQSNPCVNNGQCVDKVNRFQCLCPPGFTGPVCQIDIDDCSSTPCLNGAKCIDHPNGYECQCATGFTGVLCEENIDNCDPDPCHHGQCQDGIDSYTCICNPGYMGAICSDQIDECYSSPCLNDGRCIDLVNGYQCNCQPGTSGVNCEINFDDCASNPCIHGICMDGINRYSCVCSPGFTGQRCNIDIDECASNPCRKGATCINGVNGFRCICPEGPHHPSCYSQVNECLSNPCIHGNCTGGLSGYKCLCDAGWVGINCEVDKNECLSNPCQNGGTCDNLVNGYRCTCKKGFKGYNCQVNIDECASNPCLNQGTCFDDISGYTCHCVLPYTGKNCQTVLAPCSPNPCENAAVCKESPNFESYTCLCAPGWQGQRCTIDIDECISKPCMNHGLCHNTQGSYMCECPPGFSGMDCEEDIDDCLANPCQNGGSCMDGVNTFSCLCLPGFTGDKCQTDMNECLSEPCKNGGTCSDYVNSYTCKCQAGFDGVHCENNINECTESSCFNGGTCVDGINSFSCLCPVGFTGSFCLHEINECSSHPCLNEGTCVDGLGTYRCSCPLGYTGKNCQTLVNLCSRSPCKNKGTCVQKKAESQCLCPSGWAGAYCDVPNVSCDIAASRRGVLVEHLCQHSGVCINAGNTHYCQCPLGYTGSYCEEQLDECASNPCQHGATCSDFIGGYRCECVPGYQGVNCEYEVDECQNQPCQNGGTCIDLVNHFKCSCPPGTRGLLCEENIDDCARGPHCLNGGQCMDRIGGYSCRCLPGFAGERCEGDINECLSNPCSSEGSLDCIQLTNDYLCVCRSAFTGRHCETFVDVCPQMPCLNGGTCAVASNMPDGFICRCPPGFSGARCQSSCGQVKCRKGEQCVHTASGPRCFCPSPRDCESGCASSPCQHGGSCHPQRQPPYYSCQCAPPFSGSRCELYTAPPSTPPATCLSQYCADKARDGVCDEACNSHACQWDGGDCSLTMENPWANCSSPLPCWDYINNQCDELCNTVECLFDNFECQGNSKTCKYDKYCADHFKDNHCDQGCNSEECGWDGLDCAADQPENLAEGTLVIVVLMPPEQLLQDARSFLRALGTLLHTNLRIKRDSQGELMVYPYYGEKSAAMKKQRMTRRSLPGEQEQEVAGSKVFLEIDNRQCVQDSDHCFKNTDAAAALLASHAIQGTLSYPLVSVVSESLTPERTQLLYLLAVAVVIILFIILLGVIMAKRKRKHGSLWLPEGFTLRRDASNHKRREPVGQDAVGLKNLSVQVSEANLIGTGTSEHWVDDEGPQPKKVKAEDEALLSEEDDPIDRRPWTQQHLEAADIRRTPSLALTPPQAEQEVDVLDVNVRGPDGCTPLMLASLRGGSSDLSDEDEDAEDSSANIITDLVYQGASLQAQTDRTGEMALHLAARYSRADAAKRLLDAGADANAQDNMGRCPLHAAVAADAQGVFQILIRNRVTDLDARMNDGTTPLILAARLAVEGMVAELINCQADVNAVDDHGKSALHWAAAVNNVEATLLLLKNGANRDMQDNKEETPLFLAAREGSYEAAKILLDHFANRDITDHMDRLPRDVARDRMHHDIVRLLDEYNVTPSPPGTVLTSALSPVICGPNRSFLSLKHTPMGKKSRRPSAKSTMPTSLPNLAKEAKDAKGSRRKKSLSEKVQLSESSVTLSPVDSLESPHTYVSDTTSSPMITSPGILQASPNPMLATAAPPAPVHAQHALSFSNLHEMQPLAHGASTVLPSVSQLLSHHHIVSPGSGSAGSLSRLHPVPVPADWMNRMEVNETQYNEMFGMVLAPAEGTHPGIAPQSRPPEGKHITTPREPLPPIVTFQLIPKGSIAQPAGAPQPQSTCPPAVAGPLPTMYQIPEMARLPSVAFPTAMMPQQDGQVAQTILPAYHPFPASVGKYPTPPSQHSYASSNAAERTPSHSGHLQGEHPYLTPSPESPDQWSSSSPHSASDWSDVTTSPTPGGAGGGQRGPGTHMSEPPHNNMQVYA
Chain of Pro-neuregulin-1, membrane-bound isoform (Homo sapiens) (Q02297 whole entry, looked up, the tested form may be a part, canonical isoform): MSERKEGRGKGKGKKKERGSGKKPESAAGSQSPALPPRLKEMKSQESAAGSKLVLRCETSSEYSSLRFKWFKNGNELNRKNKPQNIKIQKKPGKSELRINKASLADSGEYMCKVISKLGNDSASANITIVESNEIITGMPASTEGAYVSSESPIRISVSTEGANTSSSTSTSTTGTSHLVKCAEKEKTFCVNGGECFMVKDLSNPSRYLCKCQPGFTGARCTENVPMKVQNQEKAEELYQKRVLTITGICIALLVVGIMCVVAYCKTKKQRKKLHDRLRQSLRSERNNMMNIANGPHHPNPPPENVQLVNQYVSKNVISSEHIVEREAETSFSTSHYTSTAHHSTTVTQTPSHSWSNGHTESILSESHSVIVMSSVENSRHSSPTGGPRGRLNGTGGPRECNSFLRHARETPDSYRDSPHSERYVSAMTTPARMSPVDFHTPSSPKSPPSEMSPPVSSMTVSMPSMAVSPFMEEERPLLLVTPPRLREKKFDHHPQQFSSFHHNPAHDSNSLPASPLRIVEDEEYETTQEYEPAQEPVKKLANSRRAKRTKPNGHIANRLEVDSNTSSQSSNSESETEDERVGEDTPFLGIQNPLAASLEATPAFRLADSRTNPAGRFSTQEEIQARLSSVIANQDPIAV

Compound	composite z-score [1]	composite z-score [2]	composite z-score [3]	composite z-score [4]	composite z-score [5]	composite z-score [6]	composite z-score [7]	z-score [8]	composite z-score [9]	composite z-score [10]
CO[C@@H]1COC(=O)CC=C[C@H](C)[C@H](OC)COC(=O)[C@@H]2CCCN2C(=O)CC=C[C@H]1C	-0.811	1.74	-0.196	0.0967	-0.271	-0.285	0.158	-0.331 (inactive)	0.0991	-0.166
C[C@H]1C=CCC(=O)OC[C@H](C)C(=O)N2CCC[C@H]2C(=O)OC1	-0.815	2.27	-0.291	-0.517	-0.594	-1.01	1.32	0.263 (inactive)	0.227	0.107
C[C@]12CCC3c4ccc(OCC5CO5)cc4CCC3C1CC[C@@H]2O (stereo not given in full)	0.157	0.258	-0.0415	0.381	1.04	0.703	1.07	1.05 (inactive)	0.473	-0.0994
CCN1C(=O)[C@H]2[C@H]3[C@H](O)[C@H](O)CC(=NOC(C)CN4CCCc5nc(C)c(C)cc54)[C@@H]3CC[C@H]2C1=O (stereo not given in full)	-0.342	0.564	-0.0468	0.49	0.724	-0.0318	0.963	-0.266 (inactive)	0.372	0.0596
COC(=O)CC=C[C@@H](C)[C@@H](C=NOC[C@@H](O)COCc1ccco1)OC	-0.663	2.07	-0.225	-0.813	-1.05	-0.209	0.532	0.103 (inactive)	-0.466	-0.164
CCOC(=O)[C@H](CC(C)C)NC(=O)CCC1CC(OC(=O)NCc2ccc3c(c2)OCO3)CC2(CCCC(COC(=O)NCCOc3ccccc3)O2)O1 (stereo not given in full)	-0.538	0.143	-0.11	0.652	1.36	0.843	0.943	0.929 (inactive)	0.0762	0.276
COC(=O)[C@@H]1CC[C@H](C)[C@@H](c2ccc(Br)cc2)N1C[C@@H](O)CN=[N+]=[N-]	-0.463	0.054	-0.116	0.186	0.462	0.117	-0.0109	0.687 (inactive)	-0.139	0.0881
Cc1cc(C)c(-c2cc([C@H](C)ON=C[C@@H](C)[C@H](OCc3ccccc3)C(C)C)on2)c(C)c1	-0.355	0.298	-0.0901	0.0823	-0.637	-0.529	-1.22	0.239 (inactive)	-0.342	0.0505
COC(=O)[C@H](C)NC(=O)CCC1CC(OC(=O)NCc2cccc3ccccc23)CC2(CCCC(COC(=O)NCCOc3ccccc3)O2)O1 (stereo not given in full)	-0.359	0.222	-0.0707	0.15	0.708	1.27	1.01	0.191 (inactive)	0.173	-0.169
O=C1C2=CC[C@H]3C(=O)N(C4CCCCC4)C(=O)[C@H]3[C@H]2[C@H](O)[C@@H]2O[C@H]12	-0.115	-2.14	-0.162	-0.179	-0.423	-0.0738	-0.515	11.5 (active)	-0.5	-0.164
CCOC(=O)CCN1C(=O)[C@H]2[C@H]3[C@H](O)[C@H](O)CC(=O)[C@@H]3CC[C@H]2C1=O	-0.577	0.125	-0.16	0.832	0.916	0.102	0.482	-0.407 (inactive)	0.658	-0.27
CCOC(=O)[C@H](CC(C)C)NC(=O)CCC1CC(OC(=O)NCc2ccc3c(c2)OCO3)CC2(CCCC(COC(=O)NCc3ccccc3)O2)O1 (stereo not given in full)	-0.542	0.01	-0.0667	0.536	0.375	0.929	1.12	1.61 (inactive)	0.986	-0.0994
CC(CCN1CCCc2nc(C)c(C)cc21)=NO[C@H](C)c1cn([C@H](CO)Cc2ccccc2)nn1	-0.303	0.455	-0.0568	0.545	0.531	0.0463	1.03	1.53 (inactive)	0.64	-0.236
C=CC[C@@H]1C=C[C@H](ON=C[C@@H](NS(=O)(=O)c2ccc(C)cc2)[C@H](C)C=CCC(=O)OC)[C@@H](CO)O1	-0.172	0.571	-0.134	0.2	-0.0681	-0.209	0.476	-0.0545 (inactive)	-0.0961	0.289
C#CCCCON=C1C[C@@H](O)[C@@H](O)[C@@H]2[C@@H]3C(=O)N(C[C@@H]4CCCO4)C(=O)[C@@H]3CC[C@H]12	-0.444	0.368	-0.168	0.188	0.53	0.43	0.475	0.164 (inactive)	0.0653	-0.353
C=CC[C@@H]1C=C[C@H](ON=C(C)CCN2CCCCc3nc(C)c(C)cc32)[C@@H](CO)O1	0.407	1.57	-0.0704	0.129	0.145	0.37	0.899	0.389 (inactive)	0.238	0.0053
CON=C1c2cc(OC)ccc2O[C@H](c2cccc(OC)c2)[C@H]1O	-0.289	0.707	-0.0473	0.492	0.385	0.247	0.945	5.9 (inactive)	0.583	0.0053
CC(=O)OC[C@H]1O[C@@H](ON=C(C)CCC(=O)OC[C@H]2O[C@H](C#Cc3ccccc3)C=C[C@@H]2Oc2ccc(C)cc2)[C@H](OC(C)=O)[C@@H](OC(C)=O)[C@@H]1OC(C)=O	-0.65	0.745	0.0309	1.12	0.951	0.51	0.938	0.66 (inactive)	0.31	-0.0994
CC(CCN1CCCc2nc(C)c(C)cc21)=NOC[C@@H](C)[C@H](OCc1ccccc1)C(C)C	-0.247	-0.325	-0.15	-0.0055	-0.766	-0.162	-0.995	-0.14 (inactive)	-0.342	0.236
O=C(NN=C1C[C@@H](O)[C@@H](O)[C@@H]2[C@@H]3C(=O)N(Cc4ccccc4)C(=O)[C@@H]3CC[C@H]12)OCc1ccccc1	-0.286	0.897	-0.0996	0.378	0.226	-0.153	-0.15	0.157 (inactive)	0.122	0.0373
COc1ccc(COC(=O)NN=C2C[C@@H](O)[C@@H](O)[C@@H]3[C@@H]4C(=O)N(Cc5ccc6c(c5)OCO6)C(=O)[C@@H]4CC[C@H]23)cc1	1.62	-0.197	-0.0269	-0.0605	-0.546	-0.393	-0.282	1.02 (inactive)	0.648	0.0373
O=C1[C@H]2[C@H]3[C@H](O)[C@H](O)CC(=NOC[C@@H](O)COCc4ccco4)[C@@H]3CC[C@H]2C(=O)N1C1CCCCC1	-0.679	2.04	-0.16	-0.357	0.0224	-0.459	1.2	0.219 (inactive)	-0.045	0.235
O=C1[C@H]2[C@H]3[C@H](O)[C@H](O)CC(=NO[C@@H]4O[C@H](CO)[C@@H](O)[C@H](O)[C@H]4O)[C@@H]3CC[C@H]2C(=O)N1c1cccc(Oc2ccccc2)c1	-0.309	0.21	-0.125	0.649	0.628	0.495	1.02	0.423 (inactive)	0.365	0.0373
CCN1C(=O)[C@H]2[C@H]3[C@H](O)[C@H](O)CC(=NOC[C@@H](O)COCc4ccco4)[C@H]3CC[C@H]2C1=O	-0.905	2.38	-0.318	-1.68	-0.886	-0.502	0.456	-0.172 (inactive)	-0.104	0.0578
